Cav32 inh: Cav3.2 calcium influx blockers – cell-based, Fluo-4 calcium fluorescence, FDSS, MLSMR library, primary screen. Cav3.2-expressing cells; stronger effect = lower value. 100,000 compounds, 4% hits. Voltage-dependent T-type calcium channel subunit alpha-1H (Homo sapiens), O95180. B-score at 10 µM;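 active = single-dose well whose peak fluorescence ratio is a statistical outlier from its plate by either plate-standardised score or position-corrected B-score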
Mac1 fbg inh: inhibitors of CD11b/CD18 adhesion to fibrinogen, primary screen, K562 cells, luminescence | 93,000 compounds, 0.54% hits | inhibition, % at 10 µM | AID 1497, 2009 | Integrin beta-2 (Homo sapiens) + Integrin alpha-M (Homo sapiens), P05107+P11215 | ATPlite luminescence; Mn2+ added to activate the integrin;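 active = primary inhibition of 50% or more at 10 µM, then 40% or more on retest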
Target sequence (P05107 whole entry, looked up, other chains not shown): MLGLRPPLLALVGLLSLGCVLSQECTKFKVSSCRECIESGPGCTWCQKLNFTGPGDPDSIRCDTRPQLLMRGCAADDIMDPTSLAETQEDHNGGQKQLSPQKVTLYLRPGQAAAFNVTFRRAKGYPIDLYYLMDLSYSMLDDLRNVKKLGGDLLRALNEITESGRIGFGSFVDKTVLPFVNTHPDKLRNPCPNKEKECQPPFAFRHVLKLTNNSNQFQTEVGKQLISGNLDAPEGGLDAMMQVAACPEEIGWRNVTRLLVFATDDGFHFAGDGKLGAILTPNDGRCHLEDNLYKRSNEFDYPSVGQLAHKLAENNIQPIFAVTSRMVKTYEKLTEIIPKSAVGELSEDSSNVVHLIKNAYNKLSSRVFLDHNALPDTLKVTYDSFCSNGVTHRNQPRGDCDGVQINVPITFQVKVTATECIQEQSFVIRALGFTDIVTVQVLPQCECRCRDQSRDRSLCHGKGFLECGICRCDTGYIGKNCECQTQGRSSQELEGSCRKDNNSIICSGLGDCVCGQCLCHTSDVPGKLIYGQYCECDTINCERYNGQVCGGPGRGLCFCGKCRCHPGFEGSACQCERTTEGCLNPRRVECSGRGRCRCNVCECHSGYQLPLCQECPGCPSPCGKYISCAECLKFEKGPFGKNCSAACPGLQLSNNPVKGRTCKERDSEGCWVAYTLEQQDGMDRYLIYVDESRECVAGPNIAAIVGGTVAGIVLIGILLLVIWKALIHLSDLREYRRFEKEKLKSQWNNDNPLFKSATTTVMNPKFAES
Ecoli WT expand: growth inhibitors of wild-type E. coli, primary screen, strain BW25113, expanded library, OD600 | growth inhibition, % at 100 µM | OD600 absorbance | 98,000 compounds, 0.15% hits;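 active = growth inhibition above about 50% at one test dose, limit read from the data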;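 also: growth measured after 20 h incubation at 37 °C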
Mac1 fbg enh: enhancers of CD11b/CD18 adhesion to fibrinogen, primary screen, K562 cells, luminescence | Integrin beta-2 (Homo sapiens) + Integrin alpha-M (Homo sapiens), P05107+P11215 | ATPlite luminescence | activation, % at 10 µM | 93,000 compounds, 0.07% hits | AID 1499, 2009;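 active = 10 µM primary screen giving 50% or more activity, confirmed by 40% or more on retest at that dose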
Numbers without * were called inactive; . = no result given. This is one part of a sample in which hits are shown more often than they occur.

SMILES	Cav32 inh	Mac1 fbg inh	Ecoli WT expand	Mac1 fbg enh
CN1C(=O)c2ccc(NC(=O)c3ccc(N4CCCCC4)c([N+](=O)[O-])c3)cc2C1=O	.	50.3	.	27.8
O=C(c1cc2nc(-c3cccs3)cc(C(F)(F)F)n2n1)N1CCCc2ccccc21	-4.81*	10.2	0.0	1.6
Cc1ccc(S(=O)(=O)c2ccc(Cl)cc2)cc1S(=O)(=O)N1CCOCC1	-3.58*	-8.8	-10.0	-0.4
CCOC(=O)c1ccc(Oc2nc(NC(C)(C)C)nc(N(C)C)n2)cc1	-7.11*	16.9	-12.0	2.7
CC1=NN(C(=O)c2ccc(Br)cc2)C(O)(C(F)(F)OC(F)(F)F)C1 (centres undefined)	.	92.7*	10.0	-10.7
Cc1cc(Cl)c(S(=O)(=O)N2CCN(c3ccc(F)cc3)CC2)cc1OCC(=O)NC1CCCCC1	-5.22*	94.2*	-10.0	-6.4
Cn1cccc1Cc1nnc(SCC(=O)Nc2ccccc2F)n1CCc1ccccc1	-3.7	-0.7	4.0	-0.8
Cc1ccc(-n2c(Cc3cccn3C)nnc2SCC(=O)NCc2ccc3c(c2)OCO3)cc1	-5.01*	-2.1	2.0	9.6
O=C1CC2(CCCCC2)Oc2ccc(Cl)cc21	0.97	.	.	.
C[C@@H](C(=O)N1CCNCC1)n1cc(CCCN=C(N)N)nn1	0.766	.	.	.
N#CCSc1nc2c(c(=O)n1Cc1ccco1)C1(CCCC1)Cc1ccccc1-2	-6.15*	-2.2	.	-0.8
CCOC(=O)CSc1nc2cc3c(cc2cc1CC)OCCO3	-4.59*	.	.	.
COc1ccc(/C=N/NC(=O)c2ccc(N(C)S(=O)(=O)c3ccccc3)cc2)cc1OC	.	-31.3	.	-1.1
COC(=O)c1sc(N2C(=O)C(O)=C(C(=O)c3ccc(C)o3)C2c2ccc(F)cc2)nc1C (centres undefined)	-4.89*	4.4	-8.0	-1.4
CCOC(=O)c1ccccc1-c1csc(NS(=O)(=O)c2ccc(Cl)cc2)n1	-9.16*	53.6*	5.0	-4.4
O=C(c1ccccc1C(=O)N1CCN(c2ccc(F)cc2)CC1)N1CCN(c2ccc(F)cc2)CC1	-4.11*	6.5	0.0	2.2
COc1ccc(S(=O)(=O)Nc2ccc(O)c(Sc3ncn[nH]3)c2)cc1	-0.322	.	.	.
CCCC(C)NC(=O)c1ccc2[nH]c3c(c2c1)CC(C)CC3 (centres undefined)	-5.02*	17.2	-8.0	-0.2
CC(=O)c1c(O)c(C)c(-c2ccccc2)n(-c2ccccc2)c1=O	-3.6*	-14.4	3.0	7.9
O=C(NCC1CCCO1)c1ccc(N2CCCCC2)nc1 (centres undefined)	-0.602	-1.6	7.0	-1.3
CC(C)=CCSc1nnc([C@@H](NC(=O)OC(C)(C)C)C(C)C)o1	-2.93*	-8.9	6.0	4.7
O=C(Nc1cccc(C(F)(F)F)c1)c1ccc(Cn2cc(Br)cn2)o1	-7.18*	.	14.0	.
Cc1ccccc1N(CC(=O)Nc1ccccc1C(=O)O)S(C)(=O)=O	0.225	-1.5	-4.0	-3.8
Cc1noc(C)c1S(=O)(=O)N(CC(=O)N1CCCCCC1)c1ccc(C(C)C)cc1	-4.1*	0.0	2.0	0.2
Cc1ccc(NC2=C(CC(=O)O)C(c3ccccc3)N(c3ccc(C)cc3)C2=O)cc1 (centres undefined)	.	-27.1	.	5.5
SMILES	Cav32 inh	Mac1 fbg inh	Ecoli WT expand	Mac1 fbg enh
O=C(Cc1ccccc1)NCC1COc2ccccc2O1 (centres undefined)	-1.62	.	.	.
CN(C(=S)Nc1ccccc1F)C1(c2ccccc2Cl)CCCCC1=O (centres undefined)	0.664	.	7.0	.
O=C(OCc1nnn(Cc2ccccc2)c1-c1c(COC(=O)c2ccccc2)nnn1Cc1ccccc1)c1ccccc1	-1.62	.	.	.
Cc1ncsc1CCSc1nc2ccccc2c(=O)n1C	-1.68	-0.3	-2.0	-3.9
CC(NC(=O)/C=C/c1cnc2ccccc2n1)C12CC3CC(CC(C3)C1)C2 (centres undefined)	.	21.4	.	6.7
Cc1noc(C)c1S(=O)(=O)N(CCc1ccccc1)Cc1ccccc1	-4.69*	0.1	-1.0	-0.3
Cc1ccc(-c2nc(CSCC(=O)N3CCN(c4ccccn4)CC3)c(C)o2)cc1	-4.98*	87.7*	-3.0	-13.5
N#Cc1ccc(OCC(=O)OCC(=O)NCCC2=CCCCC2)cc1	.	-10.5	.	5.9
O=C(NCc1ccco1)C1CC(c2cc(C(F)(F)F)cc(C(F)(F)F)c2)=NO1 (centres undefined)	-0.374	.	.	.
CC(C)(C)c1ccc(C(O)CCCN2CCC(C(O)(c3ccccc3)c3ccccc3)CC2)cc1 (centres undefined)	-4.77*	.	.	.
Cc1ccc2cc(/C=C3\N=C(c4ccccc4)OC3=O)c(N3CCOCC3)nc2c1	-6.55*	-3.6	-5.0	9.3
